This note sets out measurements from PubChem BioAssay.

Assay [1] is described as follows: Her2 expression decrease, cell viability multiplex – SKBR3 breast tumor cells, AlphaScreen, ATP viability, primary screen (AID 461;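 active = Her2 level under about 52% in both replicate screens, with viability over 70% of control, limit read from the data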;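 as to Her2 level: lower value means less Her2 protein in the cells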;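 as to viability: percent of carrier control wells set as 100% viability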). The settings on record: SKBR3 Her2 protein level, 18-24 h, measured here: SKBR3 viability, ATP luminescence, at 10 µM. In general terms: Bead proximity is the source of the signal in Alpha formats.
Assay [2] concerns the target Receptor tyrosine-protein kinase erbB-2 (Homo sapiens) (UniProt P04626). The description is as above. To be noted: 18-24 h, at 10 µM, stronger effect = lower value.
A short description of assay [3]: reduced viability of SK-BR-3 breast cancer cells – cell-based, 24 h, human, pilot screen (AID 572;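 active = viability at or below 10% of carrier control in both of two separate runs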;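 also: compound exposure lasted between 18 and 24 h rather than exactly 24 h; 100% = carrier-treated control wells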). To be noted: SK-BR-3 viability, CellTiter-Glo luminescence, at 10 µM, stronger effect = lower value. In general terms: Cellular ATP, detected with luciferase, serves as a proxy for viable cell number.
Assay [4] can be described thus: HUVEC growth inhibition – cell-based, human, primary screen (AID 575;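 active = viability at or below 30% in both replicate assays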;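 also: 100% = median of untreated cell wells with 0.1% DMSO on each plate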). The settings on record: HUVEC proliferation, CellTiter-Glo luminescence, 72 h; at 10 µM; stronger effect = lower value.
Assay [5] is described as follows: H69AR cell proliferation blockers – human, duplicate replicates, primary screen (AID 580;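 active = viability at or under a set limit in both replicates, limit being median viability minus 3 SD, cut at about 48% in these data, passing the limit was not always enough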;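 also: 100% = mean luminescence of untreated wells and 0% = no signal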). To be noted: H69AR lung tumor cells viability, ATP luminescence, 72 h; at 10 µM; stronger effect = lower value.
Assay [6] in a line: MRP1 drug-resistance reversers in H69AR cells – cell-based, doxorubicin co-treatment, pilot screen (AID 601;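 active = viability loss from added drug above about 55%, and viability with drug at most 40%, in both replicates, limit read from the data, passing the limit was not always enough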). The settings on record: CellTiter-Glo, 72 h, at 10 µM; for differential viability (reversal): stronger effect = higher value.
Assay [7] in a line: yeast transport mutant growth inhibition pilot in 384-well plates, post-Golgi transport modulator project (AID 636; in the data active = inhibition above about 31%). To be noted: absorbance 615 nm, about 18 h, stronger effect = higher value.
Assay [8] is described as follows: growth suppression of yeast trafficking mutant, preliminary HTS, modulators of trafficking downstream of Golgi apparatus project, 1536-format plate, OD 615 nm (AID 637; in the data active = inhibition above about 30%). The settings on record: yeast transport mutant growth, absorbance 615 nm, 18 h; stronger effect = higher value.
Assay [9] in a line: S. cerevisiae growth inhibition in permissive medium (OD615), pilot counter-assay for S. cerevisiae lifespan shortening project, permissive growth control (AID 705). The settings on record: OD615, 24 h, at 10 µM, stronger effect = higher value.
The nature of assay [10]: S. cerevisiae growth inhibition in restrictive medium, OD615, pilot screen, restrictive growth control, yeast lifespan reduction project (AID 706;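 active = growth inhibition above a set limit, 3 SD over mean compound inhibition, in both replicates, cut at about 43% in these data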;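 also: modified DeaD lifespan yeast strain shifted to restrictive glucose medium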). To be noted: OD615, 48 h, at 10 µM, stronger effect = higher value.
A short description of assay [11]: doxorubicin toxicity protection in MRP-1 cells – H69AR cells, CellTiter-Glo, duplicate, MRP-1 activator project, pilot screen (AID 807;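 active = viability increase at or above a cutoff of the median across tested compounds plus 3 SD, cut at about 8.5% in these data, passing the limit was not always enough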;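 also: compound pretreatment 18-22 h then 72 h combined with doxorubicin; 0% = doxorubicin alone and 100% = vehicle without doxorubicin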). To be noted: H69AR viability with doxorubicin, CellTiter-Glo luminescence; at 10 µM; stronger effect = higher value.
A short description of assay [12]: viability of HCT116 without oncogenic beta-catenin – human colon tumor cells, pilot screen (AID 823;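 active = cell viability at or below a set limit in both duplicate runs, the limit being the all-compound median minus 4 SD, cut at about 23% in these data, passing the limit was not always enough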;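 also: 0% = wells killed by 20 µM Hyamine and 100% = untreated DMSO cell wells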). The settings on record: HCT116 beta-catenin knockout viability, CellTiter-Glo, 60 h; at 10 µM; stronger effect = lower value.
Assay [13] is described as follows: viability of PTEN-null HCT116 cells – cell-based, HCT116 clonal line, CellTiter-Glo, pilot screen (AID 824;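 active = viability at or below 27.92% in each of two runs, the all-compound median minus 4 SD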;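 also: 0% = 20 µM Hyamine control and 100% = vehicle cell control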). The settings on record: HCT116 PTEN-deleted viability, 60 h, at 10 µM, stronger effect = lower value.
Assay [14] can be described thus: RAM pathway blockade in budding yeast – dse1pr::URA3 reporter, 5-FOA selection, pilot screen (AID 869;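 active = inhibition over a set limit, the all-compound mean plus 3 SD, in both replicate runs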;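 also: 0% = DMSO wells with no growth and 100% = 10 µM 1-NA-PP1 with full growth; RAM network block rescues cells from 5-FOA so hits raise OD615 growth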). The settings on record: S. cerevisiae dse1pr::URA3 5-FOA growth, OD615, 2 d; at 10 µM; stronger effect = higher value; strain carries analog-sensitive mutant Cbk1 kinase.
Assay [15] in a line: RAM signaling pathway blockade in yeast – S. cerevisiae, Pdr1DBD-CYC8 efflux-inhibited sensitized strain, primary screen (AID 1298;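 active = RAM network inhibition above 8.4% in each of two replicates, 3 SD over the compound average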;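 also: 0% = DMSO untreated cells without growth and 100% = 10 µM 1-NA-PP1 full growth; higher means more yeast growth rescued from 5-FOA killing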). To be noted: S. cerevisiae cbk1-as DSE1-URA3 strain, 5-FOA growth OD615, 2 d; at 50 µM; stronger effect = higher value.
[16] abbreviates: H69AR cells + 2 uM doxorubicin, measured here: viability with 2 uM doxorubicin, stronger effect = lower value.
Where [17] appears, read: H69AR cells, compound alone cytotoxicity.

Results filed as inconclusive are left out. Calls of active or inactive are those of the source.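 The calls were made as follows, unless noted: active = growth inhibition above 25% in both replicates, a cutoff set 3 SD above the mean; inconclusive = above 25% in only one replicate; inactive = the rest.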

Chain of Receptor tyrosine-protein kinase erbB-2 (Homo sapiens) (P04626 whole entry, looked up): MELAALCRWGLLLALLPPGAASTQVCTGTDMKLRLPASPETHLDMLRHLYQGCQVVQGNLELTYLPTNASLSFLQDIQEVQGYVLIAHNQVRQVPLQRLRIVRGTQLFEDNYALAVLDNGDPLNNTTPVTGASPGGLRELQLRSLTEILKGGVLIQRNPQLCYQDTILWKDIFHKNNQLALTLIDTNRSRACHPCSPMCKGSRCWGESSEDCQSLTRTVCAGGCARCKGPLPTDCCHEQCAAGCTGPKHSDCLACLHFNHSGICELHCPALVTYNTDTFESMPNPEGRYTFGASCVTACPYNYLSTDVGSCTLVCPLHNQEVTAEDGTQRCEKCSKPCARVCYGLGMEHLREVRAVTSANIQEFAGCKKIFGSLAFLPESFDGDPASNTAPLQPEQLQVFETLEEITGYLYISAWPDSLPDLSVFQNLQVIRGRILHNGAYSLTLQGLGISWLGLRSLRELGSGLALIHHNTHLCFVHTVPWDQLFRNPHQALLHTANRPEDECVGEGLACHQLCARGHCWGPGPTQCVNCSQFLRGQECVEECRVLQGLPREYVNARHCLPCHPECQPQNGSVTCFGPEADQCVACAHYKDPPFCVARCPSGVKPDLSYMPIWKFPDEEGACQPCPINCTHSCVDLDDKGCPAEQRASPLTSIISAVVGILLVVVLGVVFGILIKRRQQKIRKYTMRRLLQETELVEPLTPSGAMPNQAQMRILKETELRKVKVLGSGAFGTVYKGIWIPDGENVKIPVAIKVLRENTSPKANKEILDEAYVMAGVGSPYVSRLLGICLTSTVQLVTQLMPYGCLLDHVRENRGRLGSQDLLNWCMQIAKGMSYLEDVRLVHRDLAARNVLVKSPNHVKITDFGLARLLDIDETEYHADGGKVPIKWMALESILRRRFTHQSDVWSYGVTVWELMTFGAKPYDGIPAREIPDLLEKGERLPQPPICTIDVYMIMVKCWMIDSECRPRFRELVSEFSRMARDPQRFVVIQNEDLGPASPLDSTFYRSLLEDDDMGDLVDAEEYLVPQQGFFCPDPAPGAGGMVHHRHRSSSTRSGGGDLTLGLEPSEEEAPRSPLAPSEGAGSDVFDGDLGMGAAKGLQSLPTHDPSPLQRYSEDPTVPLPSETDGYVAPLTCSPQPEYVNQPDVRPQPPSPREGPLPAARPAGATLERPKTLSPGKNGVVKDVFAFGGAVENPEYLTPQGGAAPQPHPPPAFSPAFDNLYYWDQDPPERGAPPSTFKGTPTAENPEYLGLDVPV

As usually defined, the viability is a read-out of living cells in per cent, often relative to untreated cells. The term inhibition denotes the drop in the measured response relative to a control, in per cent. For `CCOC(=O)N1CCC(Nc2nc3ccccc3n3cnnc23)CC1`, the viability in assay [1] is 94%; in assay [3], 94% (inactive); in assay [4], 85.8% (inactive); in assay [5] it was 87.1% (inactive); in assay [6] (setting [16]), 81.9%; in [6] (setting [17]), 87.1%. In addition, the viability is 102% (inactive) in assay [12] and 95.2% (inactive) in assay [13]. Moreover, the Her2 level in assay [2] was 89.5% (inactive). The differential viability (reversal) in assay [6] (H69AR cells + 2 uM doxorubicin) was 5.21% (inactive). The inhibition in assay [7] was -0.13% (inactive); in [8] it was 3.17% (inactive); in assay [14] it was 1.23% (inactive). The growth inhibition in assay [9] is 0.55% (inactive); in assay [10] it was -10.8% (inactive). The viability increase in [11] was -4.12% (inactive). Also, in assay [15], the RAM network inhibition was 4.35% (inactive).
`COc1ccccc1Oc1ccc(S(=O)(=O)N2CCOCC2)cc1S(=O)(=O)N1CCOCC1`: the viability in [1] is 86.5%; in assay [3], 86.5% (inactive); in assay [4], 101% (inactive); in assay [5], 83.6% (inactive); in [6] (setting [16]), 88.1%; in [6] (setting [17]), 83.6%. The values for the viability in assay [12] and in assay [13] were 93.6% (inactive) and 98.3% (inactive), respectively. Besides, in assay [2], the Her2 level is 121% (inactive). The differential viability (reversal) in assay [6] (H69AR cells + 2 uM doxorubicin) was -4.58% (inactive). Moreover, the results for the inhibition in assay [7], in assay [8] and in assay [14] were -0.77% (inactive), -6.67% (inactive) and 2.41% (inactive), respectively. The growth inhibition was -16.4% (inactive) in assay [9] and -21.3% (inactive) in [10]. Further, the viability increase in assay [11] is -0.17% (inactive). In addition, the RAM network inhibition in assay [15] is 4.3% (inactive).
For `CCOC(=O)c1csc(NC(=O)C2CCCCC2)n1`, the viability in assay [1] is 81%; in assay [3] it was 81% (inactive); in assay [4] it was 95% (inactive); in [5], 96.5% (inactive); in assay [6] (setting [16]), 70.2%; in assay [6] (setting [17]) it was 96.5%. For the same compound, the viability in assay [12] was 91.4% (inactive); in assay [13], 94.6% (inactive). The Her2 level in [2] is 90% (inactive). Moreover, the differential viability (reversal) in [6] (H69AR cells + 2 uM doxorubicin) was 26.3% (inactive). For the same compound, the inhibition was -1.47% (inactive) in [7], 0.83% (inactive) in assay [8] and 0.89% (inactive) in [14]. For the same compound, the growth inhibition is -5.67% (inactive) in assay [9] and 7.35% (inactive) in assay [10]. Moreover, in assay [11], the viability increase was 2.52% (inactive). The RAM network inhibition in [15] was 0.47% (inactive).
Turning to `Cc1ccc2oc(=O)c3cnn(CC(=O)NCCC(C)C)c3c2c1`, the viability was 84.5% in [1]; 84.5% (inactive) in assay [3]; 95.2% (inactive) in assay [4]; 88.1% (inactive) in [5]; 72.6% in assay [6] (setting [16]); 88.1% in assay [6] (setting [17]). Also, the viability is 105% (inactive) in assay [12] and 100% (inactive) in assay [13]. The Her2 level in [2] is 102% (inactive). Moreover, the differential viability (reversal) in assay [6] (H69AR cells + 2 uM doxorubicin) was 15.4% (inactive). The inhibition in assay [7] is -0.26% (inactive); in assay [8] it was -1.67% (inactive); in assay [14] it was 1.22% (inactive). The growth inhibition in assay [9] was 2.22% (inactive); in assay [10], -6.28% (inactive). In [11], the viability increase is -1.72% (inactive). Besides, the RAM network inhibition in assay [15] was 6.67% (inactive).
As for `CCSc1nc(O)c(CC)c(=O)n1C(C)CC` (stereo not given), the viability in assay [1] was 104%; in assay [3], 104% (inactive); in assay [4], 97.9% (inactive); in assay [5], 108% (inactive); in [6] (setting [16]) it was 93.2%; in assay [6] (setting [17]), 108%. The viability in assay [12] is 98.6% (inactive); in [13] it was 93.7% (inactive). In [2], the Her2 level is 128% (inactive). Moreover, the differential viability (reversal) in [6] (H69AR cells + 2 uM doxorubicin) was 14.9% (inactive). In addition, the inhibition in assay [7] was -6% (inactive); in assay [8], -0.48% (inactive); in [14] it was -0.63% (inactive). Further, the values for the growth inhibition in assay [9] and in assay [10] were -9.35% (inactive) and -3.4% (inactive), respectively. Also, the viability increase in assay [11] was -0.54% (inactive). For the same compound, in [15], the RAM network inhibition is 11.3% (inactive).
